# Assay results published in PubChem BioAssay (EPA / NIEHS).
# Calls of active or inactive are those of the source. How the source made its calls: active means hit-call score of the fitted dose curve at least 0.9, where 1 is the maximum; inactive means score below 0.9.
# Test: BSK_CASM3C_SRB: Viability Assessment in the BioMAP Diversity Plus: CASM3C Assay (AID 2283050);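 further: total protein by SRB staining as cytotoxicity measure in parallel cultures; cells exposed to compound for 24 h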
# Conditions: primary human coronary artery smooth muscle cells
Structure (SMILES),outcome,AC50
Cc1c(COC(=O)[C@@H]2[C@H](/C=C(\Cl)C(F)(F)F)C2(C)C)cccc1-c1ccccc1,inactive,
O=c1n(Cl)c(=O)n(Cl)c(=O)n1Cl,inactive,
CC1(C)CCC(=Cc2ccc(Cl)cc2)C1(O)Cn1cncn1 (stereo unspecified),inactive,
COC(=O)N(C(=O)N1CO[C@@]2(C(=O)OC)Cc3cc(Cl)ccc3C2=N1)c1ccc(OC(F)(F)F)cc1,inactive,
CC1(C)CON(Cc2ccccc2Cl)C1=O,inactive,
Cn1c(-c2ccccc2)cc(-c2ccccc2)[n+]1C,inactive,
COC(=O)NC(=S)Nc1ccccc1NC(=S)NC(=O)OC,inactive,
N#CN=C1SCCN1Cc1ccc(Cl)nc1,inactive,
CS(=O)(=O)c1cc(C(F)(F)F)ccc1C(=O)c1cnoc1C1CC1,inactive,
COP(=S)(OC)SCn1nnc2ccccc2c1=O,inactive,
CCSC(=O)N1CCCCCC1,inactive,
O=C(O)c1c(Cl)ccc2cc(Cl)cnc12,inactive,
CCCCOCN(C(=O)CCl)c1c(CC)cccc1CC,,31.4 µM (active)
CC(C)N1C(=O)c2ccccc2NS1(=O)=O,inactive,
CCCCC(O)(Cn1cncn1)c1ccc(Cl)cc1Cl (stereo unspecified),inactive,
COCC(C)N(C(=O)CCl)c1c(C)csc1C (stereo unspecified),inactive,
CC1(C)C(C=C(Cl)Cl)C1C(=O)OC(C#N)c1cccc(Oc2ccccc2)c1 (stereo unspecified),inactive,
CCOP(=S)(OCC)Oc1nc(Cl)n(C(C)C)n1,inactive,

Structure (SMILES),outcome,AC50
COP(=O)(OC)O/C(C)=C/C(=O)N(C)C,inactive,
CCN(CC)c1nc(C)cc(OP(=S)(OC)OC)n1,inactive,
Cc1cc(C)nc(Nc2ccccc2)n1,inactive,
O=P(O)(O)CCCl,inactive,
CC(C)(C)C(=O)C(Oc1ccc(Cl)cc1)n1cncn1 (stereo unspecified),inactive,
C=C(C)CN(CC)c1c([N+](=O)[O-])cc(C(F)(F)F)cc1[N+](=O)[O-],inactive,
C=CCOC(=O)C(C)(C)OC(=O)c1cc(-n2c(=O)cc(C(F)(F)F)n(C)c2=O)ccc1Cl,inactive,
CCN(CC)C(=O)C(C)Oc1cccc2ccccc12 (stereo unspecified),inactive,
COCc1cnc(C2=NC(C)(C(C)C)C(=O)N2)c(C(=O)O)c1 (stereo unspecified),inactive,
O=C1C2CC=CCC2C(=O)N1SC(Cl)(Cl)Cl (stereo unspecified),,29.5 µM (active)
CCCC(=NOCC)C1=C(O)CC(CC(C)SCC)CC1=O (stereo unspecified),inactive,
CO/N=C(/C1=NOCCO1)c1ccccc1Oc1ncnc(Oc2ccccc2Cl)c1F,inactive,
CC(C)Oc1cccc(NC(=O)c2ccccc2C(F)(F)F)c1,inactive,
CC(C)C1(C)N=C(c2ncccc2C(=O)O)NC1=O (stereo unspecified),inactive,
COCC(=O)N(c1c(C)cccc1C)C(C)C(=O)OC (stereo unspecified),inactive,
CC(C)N1C(=O)N(c2ccccc2)CSC1=NC(C)(C)C,inactive,
CCNP(=S)(OC)O/C(C)=C/C(=O)OC(C)C (stereo unspecified),inactive,
CNC(=O)Oc1cccc2ccccc12,inactive,
